Assay [1] is described as follows: Her2 expression decrease, cell viability multiplex – SKBR3 breast tumor cells, AlphaScreen, ATP viability, primary screen (AID 461).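 As to Her2 level: lower value means less Her2 protein in the cells.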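 As to viability: percent of carrier control wells set as 100% viability.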 The settings on record: SKBR3 Her2 protein level, 18-24 h, measured here: SKBR3 viability, ATP luminescence, at 10 µM.
For assay [2], the target named is Receptor tyrosine-protein kinase erbB-2 (Homo sapiens) (UniProt P04626). The description is as above. The settings on record: 18-24 h, at 10 µM, stronger effect = lower value.
Chain of Receptor tyrosine-protein kinase erbB-2 (Homo sapiens) (P04626 whole entry, looked up): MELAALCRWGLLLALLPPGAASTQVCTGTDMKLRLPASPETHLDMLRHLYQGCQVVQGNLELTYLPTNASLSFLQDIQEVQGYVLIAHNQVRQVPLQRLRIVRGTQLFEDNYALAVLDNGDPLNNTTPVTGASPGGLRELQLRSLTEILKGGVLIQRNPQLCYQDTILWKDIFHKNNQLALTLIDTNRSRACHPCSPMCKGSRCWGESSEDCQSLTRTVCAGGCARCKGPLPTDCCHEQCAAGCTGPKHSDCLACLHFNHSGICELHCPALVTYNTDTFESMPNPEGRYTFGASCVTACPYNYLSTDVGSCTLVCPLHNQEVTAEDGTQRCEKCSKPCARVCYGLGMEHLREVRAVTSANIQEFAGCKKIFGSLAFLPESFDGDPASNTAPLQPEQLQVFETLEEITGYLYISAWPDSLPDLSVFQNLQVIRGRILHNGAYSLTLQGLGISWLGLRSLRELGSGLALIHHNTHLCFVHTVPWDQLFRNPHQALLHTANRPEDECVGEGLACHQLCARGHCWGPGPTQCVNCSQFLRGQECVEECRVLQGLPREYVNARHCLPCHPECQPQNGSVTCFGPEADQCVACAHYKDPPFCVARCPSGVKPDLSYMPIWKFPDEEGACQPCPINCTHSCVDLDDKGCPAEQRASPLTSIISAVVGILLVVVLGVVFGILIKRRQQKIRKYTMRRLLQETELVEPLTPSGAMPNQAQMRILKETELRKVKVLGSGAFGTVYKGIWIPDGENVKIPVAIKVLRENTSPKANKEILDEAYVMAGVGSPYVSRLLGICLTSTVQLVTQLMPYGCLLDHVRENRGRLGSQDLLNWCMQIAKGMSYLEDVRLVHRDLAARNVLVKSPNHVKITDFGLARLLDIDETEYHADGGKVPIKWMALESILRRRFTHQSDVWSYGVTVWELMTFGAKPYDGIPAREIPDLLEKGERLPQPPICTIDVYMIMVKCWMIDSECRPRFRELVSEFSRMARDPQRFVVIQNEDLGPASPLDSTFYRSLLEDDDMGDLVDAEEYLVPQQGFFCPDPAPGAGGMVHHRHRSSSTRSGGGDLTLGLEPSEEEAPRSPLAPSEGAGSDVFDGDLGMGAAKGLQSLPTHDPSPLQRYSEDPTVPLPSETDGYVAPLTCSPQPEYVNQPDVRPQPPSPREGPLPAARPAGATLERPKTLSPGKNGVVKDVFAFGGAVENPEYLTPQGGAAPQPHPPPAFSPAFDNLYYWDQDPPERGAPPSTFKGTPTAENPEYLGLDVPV
Assay [3] in a line: reduced viability of SK-BR-3 breast cancer cells – cell-based, 24 h, human, pilot screen (AID 572;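 active = viability at or below 10% of carrier control in both of two separate runs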;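 also: compound exposure lasted between 18 and 24 h rather than exactly 24 h; 100% = carrier-treated control wells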). The settings on record: SK-BR-3 viability, CellTiter-Glo luminescence, at 10 µM, stronger effect = lower value.
Assay [4] is described as follows: HUVEC growth inhibition – cell-based, human, primary screen (AID 575;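 active = viability at or below 30% in both replicate assays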;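 also: 100% = median of untreated cell wells with 0.1% DMSO on each plate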). The settings on record: HUVEC proliferation, CellTiter-Glo luminescence, 72 h; at 10 µM; stronger effect = lower value.
Assay [5] can be described thus: H69AR cell proliferation blockers – human, duplicate replicates, primary screen (AID 580;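 active = viability at or under a set limit in both replicates, limit being median viability minus 3 SD, cut at about 48% in these data, passing the limit was not always enough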;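 also: 100% = mean luminescence of untreated wells and 0% = no signal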). The settings on record: H69AR lung tumor cells viability, ATP luminescence, 72 h; at 10 µM; stronger effect = lower value.
Assay [6] can be described thus: MRP1 drug-resistance reversers in H69AR cells – cell-based, doxorubicin co-treatment, pilot screen (AID 601;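 active = viability loss from added drug above about 55%, and viability with drug at most 40%, in both replicates, limit read from the data, passing the limit was not always enough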). The settings on record: CellTiter-Glo, 72 h, at 10 µM; for differential viability (reversal): stronger effect = higher value.
Assay [7] is described as follows: yeast transport mutant growth inhibition pilot in 384-well plates, post-Golgi transport modulator project (AID 636; in the data active = inhibition above about 31%). The settings on record: absorbance 615 nm, about 18 h, stronger effect = higher value.
Assay [8] is described as follows: growth suppression of yeast trafficking mutant, preliminary HTS, modulators of trafficking downstream of Golgi apparatus project, 1536-format plate, OD 615 nm (AID 637; in the data active = inhibition above about 30%). The settings on record: yeast transport mutant growth, absorbance 615 nm, 18 h; stronger effect = higher value.
Assay [9] can be described thus: S. cerevisiae growth inhibition in permissive medium (OD615), pilot counter-assay for S. cerevisiae lifespan shortening project, permissive growth control (AID 705;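 active = growth inhibition above 25% in both replicates, a cutoff set 3 SD above the mean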). The settings on record: OD615, 24 h, at 10 µM, stronger effect = higher value.
The nature of assay [10]: S. cerevisiae growth inhibition in restrictive medium, OD615, pilot screen, restrictive growth control, yeast lifespan reduction project (AID 706;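 active = growth inhibition above a set limit, 3 SD over mean compound inhibition, in both replicates, cut at about 43% in these data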;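 also: modified DeaD lifespan yeast strain shifted to restrictive glucose medium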). The settings on record: OD615, 48 h, at 10 µM, stronger effect = higher value.
Assay [11] is described as follows: doxorubicin toxicity protection in MRP-1 cells – H69AR cells, CellTiter-Glo, duplicate, MRP-1 activator project, pilot screen (AID 807;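 active = viability increase at or above a cutoff of the median across tested compounds plus 3 SD, cut at about 8.5% in these data, passing the limit was not always enough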;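 also: compound pretreatment 18-22 h then 72 h combined with doxorubicin; 0% = doxorubicin alone and 100% = vehicle without doxorubicin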). The settings on record: H69AR viability with doxorubicin, CellTiter-Glo luminescence; at 10 µM; stronger effect = higher value.
Assay [12] can be described thus: viability of HCT116 without oncogenic beta-catenin – human colon tumor cells, pilot screen (AID 823;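 active = cell viability at or below a set limit in both duplicate runs, the limit being the all-compound median minus 4 SD, cut at about 23% in these data, passing the limit was not always enough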;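 also: 0% = wells killed by 20 µM Hyamine and 100% = untreated DMSO cell wells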). The settings on record: HCT116 beta-catenin knockout viability, CellTiter-Glo, 60 h; at 10 µM; stronger effect = lower value.
A short description of assay [13]: viability of PTEN-null HCT116 cells – cell-based, HCT116 clonal line, CellTiter-Glo, pilot screen (AID 824;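 active = viability at or below 27.92% in each of two runs, the all-compound median minus 4 SD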;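 also: 0% = 20 µM Hyamine control and 100% = vehicle cell control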). The settings on record: HCT116 PTEN-deleted viability, 60 h, at 10 µM, stronger effect = lower value.
A short description of assay [14]: RAM pathway blockade in budding yeast – dse1pr::URA3 reporter, 5-FOA selection, pilot screen (AID 869;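 active = inhibition over a set limit, the all-compound mean plus 3 SD, in both replicate runs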;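 also: 0% = DMSO wells with no growth and 100% = 10 µM 1-NA-PP1 with full growth; RAM network block rescues cells from 5-FOA so hits raise OD615 growth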). The settings on record: S. cerevisiae dse1pr::URA3 5-FOA growth, OD615, 2 d; at 10 µM; stronger effect = higher value; strain carries analog-sensitive mutant Cbk1 kinase.
A short description of assay [15]: RAM signaling pathway blockade in yeast – S. cerevisiae, Pdr1DBD-CYC8 efflux-inhibited sensitized strain, primary screen (AID 1298;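 active = RAM network inhibition above 8.4% in each of two replicates, 3 SD over the compound average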;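 also: 0% = DMSO untreated cells without growth and 100% = 10 µM 1-NA-PP1 full growth; higher means more yeast growth rescued from 5-FOA killing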). The settings on record: S. cerevisiae cbk1-as DSE1-URA3 strain, 5-FOA growth OD615, 2 d; at 50 µM; stronger effect = higher value.
[16] abbreviates: H69AR cells + 2 uM doxorubicin, measured here: viability with 2 uM doxorubicin, stronger effect = lower value.
Where [17] appears, read: H69AR cells, compound alone cytotoxicity.

Results filed as inconclusive are left out. Activity calls are given as the source filed them.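 The calls were made as follows, unless noted: active = Her2 level under about 52% in both replicate screens, with viability over 70% of control (limit read from the data); inconclusive = Her2 under the limit in one screen only, or viability under 70%; inactive = Her2 level above the set limit.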

For `CCCn1c(NCc2cc(C)ccc2O)nc2ccccc21`, the viability in assay [1] was 94.5%; in [3], 94.5% (inactive); in [4], 69.4% (inactive); in assay [5], 77.9% (inactive); in assay [6] (setting [16]), 76%; in [6] (setting [17]) it was 77.9%. Also, the viability is 53.6% (inactive) in assay [12] and 60.1% (inactive) in assay [13]. Moreover, in assay [2], the Her2 level is 106% (inactive). In assay [6] (H69AR cells + 2 uM doxorubicin), the differential viability (reversal) was 1.94% (inactive). Further, the inhibition in [7] was -1.73% (inactive); in [8] it was 9.68% (inactive); in assay [14] it was -0.08% (inactive). Moreover, the growth inhibition in assay [9] is -4.45% (inactive); in assay [10] it was -8.17% (inactive). For the same molecule, the viability increase in [11] was -4.6% (inactive). Besides, in [15], the RAM network inhibition was 0.33% (inactive).
For `Cc1cc(C)n2nc(S(=O)(=O)N(C)c3ccccc3)nc2n1`, the viability was 103% in assay [1]; 103% (inactive) in assay [3]; 88.2% (inactive) in assay [4]; 94.5% (inactive) in assay [5]; 93.9% in assay [6] (setting [16]); 94.5% in assay [6] (setting [17]). The viability is 104% (inactive) in assay [12] and 98.1% (inactive) in assay [13]. Moreover, the Her2 level in assay [2] is 102% (inactive). For the same molecule, the differential viability (reversal) in assay [6] (H69AR cells + 2 uM doxorubicin) was 0.67% (inactive). Besides, the inhibition in [7] was -5.6% (inactive); in assay [8], 4.17% (inactive); in assay [14], 3.53% (inactive). Also, the growth inhibition in [9] was -16.1% (inactive); in assay [10], -13.7% (inactive). Also, the viability increase in [11] was -1.5% (inactive). Also, the RAM network inhibition in assay [15] was 1.62% (inactive).
Regarding `CCOC(=O)N1CCN(Cc2nc3c(c(=O)n(C)c(=O)n3C)n2Cc2ccc(F)cc2)CC1`, the viability was 86.5% in [1]; 86.5% (inactive) in assay [3]; 92.9% (inactive) in assay [4]; 72.6% (inactive) in [5]; 72.8% in assay [6] (setting [16]); 72.6% in assay [6] (setting [17]). In addition, the values for the viability in assay [12] and in assay [13] were 93.3% (inactive) and 81.7% (inactive), respectively. In addition, the Her2 level in assay [2] was 101% (inactive). The differential viability (reversal) in assay [6] (H69AR cells + 2 uM doxorubicin) is -0.205% (inactive). Besides, the inhibition is -4.27% (inactive) in [7], 3.67% (inactive) in [8] and 0.44% (inactive) in [14]. The figures for the growth inhibition in assay [9] and in [10] were -5.48% (inactive) and 5.73% (inactive), respectively. The viability increase in assay [11] was -3.14% (inactive). Moreover, the RAM network inhibition in [15] is 0.36% (inactive).
Turning to `COc1ccc(C(=O)NCc2nnc(SC)n2C2CCCCC2)cc1`, the viability was 104% in assay [1]; 104% (inactive) in assay [3]; 81.2% (inactive) in [4]; 92% (inactive) in [5]; 82.5% in assay [6] (setting [16]); 92% in assay [6] (setting [17]). Moreover, the viability in assay [12] is 99.8% (inactive); in [13], 96.4% (inactive). In assay [2], the Her2 level was 91% (inactive). Also, in assay [6] (H69AR cells + 2 uM doxorubicin), the differential viability (reversal) was 9.5% (inactive). Further, the inhibition in [7] is -3.33% (inactive); in assay [8] it was -3.44% (inactive); in assay [14], 1.08% (inactive). Also, the results for the growth inhibition in assay [9] and in [10] were -4.53% (inactive) and 3.39% (inactive), respectively. Besides, in assay [11], the viability increase is -1.51% (inactive). Besides, the RAM network inhibition in assay [15] is 2.76% (inactive).
With `Cc1cc(C)c(C(=O)Nc2ccc(S(=O)(=O)Nc3onc(C)c3C)cc2)c(C)c1`, the viability in assay [1] was 110%; in [3], 110% (inactive); in [4], 79.5% (inactive); in [5], 93.4% (inactive); in assay [6] (setting [16]), 86.9%; in [6] (setting [17]), 93.4%. Further, the viability was 93.3% (inactive) in assay [12] and 95.3% (inactive) in [13]. The Her2 level in [2] is 100% (inactive). Moreover, in [6] (H69AR cells + 2 uM doxorubicin), the differential viability (reversal) is 6.5% (inactive). Further, the inhibition in [7] is -6.27% (inactive); in assay [8], -1.48% (inactive); in [14], 2.68% (inactive). The growth inhibition in assay [9] was -15% (inactive); in assay [10], -9.75% (inactive). The viability increase in [11] is 2.97% (inactive). In addition, in assay [15], the RAM network inhibition was 10.4% (inactive).

The values above are taken from PubChem BioAssay.
